FBPA Giardia inh – qHTS Assay for Inhibitors of Fructose-1,6-bisphosphate Aldolase from Giardia Lamblia; A8B2U2; purified Giardia FBPA; Potency, µM (titrated, usually from 59.6 µM), for the others: at the top dose activity, negative = inhibition, hits mostly inhibitors; actives 0.71% (n = 290,000); AID 2451, 2010; further: potency means the concentration at half of the fitted maximal effect; on the % scale 0 is the no-effect control and ±100 the full control effect; nearly all actives have a fitted effect of over 55% in size
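40 nM FBPA preincubated 10 min at RT with compound (up to 57.5 uM final), then substrate plus GAPDH/TPI/NAD/arsenate coupling and diaphorase/resazurin added. Fluorescence read after 20 min at RT, 525/598 nm.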
Shiga inhibitor – A qHTS for Small Molecule Inhibitors of Shiga Toxin; AID 2315, 2010; Vero cells, Shiga toxin protein synthesis inhibition reporter; actives 9.2% (n = 290,000); inhibition, % at 38.7 µM; in the data active means inhibition mostly above about 28%, no sharp cut-off; inactive means mostly below about 43%; further: 0% is about no effect
CHX counter – Cycloheximide Counterscreen for Small Molecule Inhibitors of Shiga Toxin | AID 2314, 2010 | cell reporter, cycloheximide protein synthesis inhibition counterscreen | actives 12% (n = 300,000) | max response, %; in the data active means max response mostly above about 13%, no sharp cut-off; inactive means mostly below about 14%; further: read at 38.3 µM for the half of the compounds with a filed dose; 0% is about no effect
Sm TGR block – qHTS Assay for the Inhibitors of Schistosoma Mansoni Peroxiredoxins; purified TGR, DTNB reduction, TNB absorbance 405 nm; Potency, µM (top dose mostly 114 µM), for the others: at the top dose activity change, negative = inhibition, hits mostly inhibitors; actives 3% (n = 360,000); further: potency means the concentration at half of the fitted maximal effect; on the % scale 0 is the no-effect control and ±100 the full control effect; nearly all actives have a fitted effect of over 60% in size
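Kinetic colorimetric format: TGR-catalysed, NADPH-driven DTNB reduction monitored via TNB absorbance. Enzyme dispensed at 20 nM; compound exposure 15 min at room temperature before reaction start.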
Tb PYK inh – qHTS of Trypanosoma Brucei Inhibitors. pyruvate kinase (Trypanosoma brucei), Q57TT1. TbPYK enzyme, Kinase-Glo Plus ATP luminescence, 45 min. Potency, µM (doses to about 76.8 µM), without a hit: at the top dose activity, negative = inhibition, usual class: inhibitors. actives 0.12% (n = 410,000). AID 624173, 2012; further: potency means the concentration at half of the fitted maximal effect; on the % scale 0 is the no-effect control and ±100 the full control effect; nearly all actives have a fitted effect of over 50% in size
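ADP (130 uM final) triggers the TbPYK reaction after compound addition; incubation is 45 min at room temperature. Kinase-Glo Plus is then added and luminescence imaged. Normalized data are fitted to concentration-effect curves.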
LmPK inhibitor – qHTS Assay for Inhibitors of Leishmania Mexicana Pyruvate Kinase (LmPK). actives 0.37% (n = 290,000). purified LmPK, Kinase-Glo ATP luminescence, 1 h. Potency, µM (top dose mostly 57.5 µM), for the others: top-dose activity change, negative = inhibition, hits mostly inhibitors. Q27686. AID 1721, 2009; further: potency means the concentration at half of the fitted maximal effect; on the % scale 0 is the no-effect control and ±100 the full control effect
Target sequence (Q27686 whole entry, looked up): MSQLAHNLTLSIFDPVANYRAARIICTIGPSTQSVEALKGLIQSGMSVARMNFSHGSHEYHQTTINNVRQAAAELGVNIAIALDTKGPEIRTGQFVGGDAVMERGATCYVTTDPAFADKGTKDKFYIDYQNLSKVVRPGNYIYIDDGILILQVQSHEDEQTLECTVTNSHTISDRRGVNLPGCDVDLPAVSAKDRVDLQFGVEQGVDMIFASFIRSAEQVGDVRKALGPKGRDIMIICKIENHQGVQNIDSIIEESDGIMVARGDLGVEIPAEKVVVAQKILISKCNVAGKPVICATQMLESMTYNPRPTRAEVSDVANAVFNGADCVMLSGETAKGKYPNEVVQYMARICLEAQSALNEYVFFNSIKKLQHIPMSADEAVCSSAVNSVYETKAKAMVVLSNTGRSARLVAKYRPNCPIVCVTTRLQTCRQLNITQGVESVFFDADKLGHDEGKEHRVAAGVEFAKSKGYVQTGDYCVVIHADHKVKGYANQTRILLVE
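qHTS format; LmPK 0.1 nM; substrates PEP 0.5 mM and ADP 0.1 mM. One-hour room-temperature incubation, then coupled luciferase luminescence; 0.5 nM enzyme wells mark activation.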
* = called active by the depositor; [ ] = another dose, or the depositor's remark. The full list was thinned out, with hits kept by preference. Unless noted, the call rests on the fitted dose curve; in most records, active means well fitted curve in the direction sought with a large enough effect; inconclusive means small, poorly fitted or top-dose-only effect, or another doubt; inactive means no such curve, though single readings can be large; an effect the other way counts as inactive or inconclusive.

Screening COc1cc2c(cc1OC)[C@@H](NC(=O)CCc1ccccc1)[C@H](O)C2 returned Tb PYK inh 0.4%.
`CN(C)S(=O)(=O)c1cccc(C(=O)Nc2cc3c(cc2C(=O)O)OCCCO3)c1` gave FBPA Giardia inh -12.6%, Shiga inhibitor 3.8, CHX counter -2.0, Sm TGR block 0.7%, Tb PYK inh -10.8% and LmPK inhibitor -1.3%.
`CCCSc1nnc(NC(=O)c2sc3nc(-c4cccs4)ccc3c2N)s1` gave FBPA Giardia inh 9.4%, Shiga inhibitor 17.3, CHX counter 28.1*, Sm TGR block 0.3%, Tb PYK inh -2.5% and LmPK inhibitor -0.2%.
Cc1cccc(C(=O)NC(=S)Nc2ccc3[nH]c(=O)[nH]c3c2)c1 was read as FBPA Giardia inh -1.8%, Shiga inhibitor 17.8, CHX counter 16.5*, Sm TGR block inconclusive, Tb PYK inh -9.8% and LmPK inhibitor 1.1%.
`Cc1ccc(C(=O)Nc2ccccc2C(=O)N2CCN(c3ccccc3)CC2)cc1` gave FBPA Giardia inh -0.3%, Shiga inhibitor -6.5, CHX counter -2.8, Sm TGR block 2.2%, Tb PYK inh 3.6% and LmPK inhibitor 2.1%.
For CCc1cc(C(=O)O)c(NC(=O)/C=C/c2ccc(OC)cc2)s1 the results were FBPA Giardia inh -3.1%, Shiga inhibitor 36.9, CHX counter 31.6*, Sm TGR block -9.4%, Tb PYK inh -16.6% and LmPK inhibitor -2.9%.
For COc1ccc(CN(C(=O)/C=C/c2ccco2)C2CCS(=O)(=O)C2)cc1 (stereo not drawn) the results were FBPA Giardia inh 0.2%, Shiga inhibitor -6.0, CHX counter -1.9, Sm TGR block 2µM*, Tb PYK inh -5.9% and LmPK inhibitor 4.1%.
Screening CCCc1[nH]n(-c2nc3ccccc3s2)c(=O)c1C=NCCCOC returned FBPA Giardia inh 8.2%, Shiga inhibitor 36.9, CHX counter 22.5, Sm TGR block -3.3%, Tb PYK inh 1.8% and LmPK inhibitor 1.9%.
COc1ccc2c(c1)O[C@@H](c1cccc(C(F)(F)F)c1)[C@H](OC(=O)NCc1ccco1)C2=O was read as FBPA Giardia inh -1.0%.
For NS(=O)(=O)c1ccc(CNS(=O)(=O)c2ccc3ccccc3c2)cc1 the results were Shiga inhibitor -31.7, CHX counter 2.4, Sm TGR block 0.0%, Tb PYK inh 0.7% and LmPK inhibitor -11.3%.
For C[C@H](CO)N1C[C@H](C)[C@H](CN(C)Cc2cncnc2)Oc2cc(Br)ccc2S1(=O)=O the results were Tb PYK inh 4.1%.
Screening O=C(COC(=O)c1n[nH]c2ccccc12)NC(=O)NCc1ccco1 returned FBPA Giardia inh 6.8%, Shiga inhibitor 7.4, CHX counter -1.3, Sm TGR block -31.6%, Tb PYK inh -5.9% and LmPK inhibitor 5.3%.
COc1cc(/C=N/Nc2nc(C)cc(=O)[nH]2)cc(OC)c1O was read as FBPA Giardia inh inconclusive, Shiga inhibitor -2.8, CHX counter -3.0, Sm TGR block 0.0%, Tb PYK inh -1.4% and LmPK inhibitor 1.1%.
CCS(=O)(=O)N1N=C(c2cccc(NS(C)(=O)=O)c2)CC1c1ccccc1 (stereo not drawn) was read as FBPA Giardia inh 5.2%, Shiga inhibitor 11.3, CHX counter 3.5, Sm TGR block -22.6%, Tb PYK inh -6.3% and LmPK inhibitor -0.9%[11.5 µM].
`Cn1c(SCC(=O)N/N=C/C=C/c2ccco2)nc2ccccc21` gave FBPA Giardia inh 7.9%, Shiga inhibitor -10.2, CHX counter -5.2, Sm TGR block 22.4µM*, Tb PYK inh -15.6% and LmPK inhibitor -1.9%.
CC(=O)NC1=NN(C(C)=O)C(c2ccc(C)cc2)S1 (stereo not drawn) was read as FBPA Giardia inh -0.3%, Shiga inhibitor -3.4, CHX counter 2.9, Sm TGR block 12.1%, Tb PYK inh -0.6% and LmPK inhibitor -1.8%.
COc1cccc(C(=O)O/N=C(\N)CS(=O)(=O)c2ccccc2)c1 was read as Shiga inhibitor 62.9*, CHX counter 56.3*, Sm TGR block 0.2%, Tb PYK inh 0.2% and LmPK inhibitor -0.9%.
`COC(=O)c1c(-c2cccs2)csc1NC(=O)c1cccnc1` gave FBPA Giardia inh 9.7%, Shiga inhibitor 60.1*, CHX counter 37.4*, Sm TGR block 0.0%, Tb PYK inh -20.1% and LmPK inhibitor 3.5%.
N#C/C(=C\c1ccc(N2CCCC2)c([N+](=O)[O-])c1)c1nc2ccccc2[nH]1 was read as FBPA Giardia inh -4.0%, Shiga inhibitor 111.5*, CHX counter 49.8*, Sm TGR block inconclusive and LmPK inhibitor -1.5%.
Screening Cn1c(=O)c2[nH]c(Cc3ccsc3)nc2n(C)c1=O returned Tb PYK inh -0.3%.
For O=C1c2oc3ccccc3c(=O)c2C(c2ccccc2)N1Cc1ccc2c(c1)OCO2 (stereo not drawn) the results were Sm TGR block 1.9% and Tb PYK inh 0.3%.
CC(=O)Nc1ccc(C(=O)OCC(=O)c2ccc(F)cc2)cc1 was read as FBPA Giardia inh 1.8%, Shiga inhibitor 33.6*, CHX counter 25.1*, Sm TGR block -10.3%, Tb PYK inh 4.2% and LmPK inhibitor -5.0%.
`C/C(CC(=O)Nc1ccc(Br)cc1)=N\NC(=O)c1cccc(O)c1` gave FBPA Giardia inh -16.5%, Shiga inhibitor 69.5*, CHX counter 44.2*, Sm TGR block -15.3%, Tb PYK inh 0.4% and LmPK inhibitor -3.0%.
Cc1ccc(S(=O)(=O)NC2=NCN(C(C)C)CN2)cc1 was read as FBPA Giardia inh 13.8%, Shiga inhibitor 1.8, CHX counter 0.5, Sm TGR block 3.5%, Tb PYK inh -1.2% and LmPK inhibitor -5.6%.
Screening CC(C)C(NC(=O)c1ccccc1F)C(=O)OCC(=O)c1ccc(F)cc1 (stereo not drawn) returned FBPA Giardia inh -11.7%, Shiga inhibitor 93.7*, CHX counter 61.5*, Sm TGR block 3.0%, Tb PYK inh 1.3% and LmPK inhibitor -18.5%.
`CN(C)C=Nc1c(I)cc(I)c(CCC(=O)O)c1I` gave Tb PYK inh 6.1%.
Screening CCN(CC(=O)Nc1ccccc1C(F)(F)F)C(=O)CN1C(=O)NC2(CCCC2)C1=O returned Sm TGR block -8.7% and Tb PYK inh 8.3%.
Screening CCOc1ccccc1NC(=O)c1nc(S(=O)(=O)Cc2cccc(C)c2)ncc1Cl returned Shiga inhibitor -12.5, CHX counter -0.2, Sm TGR block 7.08µM*, Tb PYK inh -7.7% and LmPK inhibitor -5.6%.
O=C(c1ccc2ncsc2c1)N1CCN(c2cccc(C(F)(F)F)c2)CC1 was read as Sm TGR block -7.1% and Tb PYK inh 2.4%.
Cc1ccc(C(=O)NCC(=O)NC2CCCC2)cc1 was read as FBPA Giardia inh 1.2%, Shiga inhibitor 16.8, CHX counter 2.6, Sm TGR block 14.8%, Tb PYK inh -0.6% and LmPK inhibitor -0.3%.
Screening Cc1ccc(Nc2ncccc2C(N)=O)cc1 returned FBPA Giardia inh -5.9%, Shiga inhibitor 119.2*, CHX counter 94.1*, Sm TGR block -14.0%, Tb PYK inh -11.0% and LmPK inhibitor 1.0%.
`Oc1c(C(c2ccccn2)N2CCC(Cc3ccccc3)CC2)cc(Cl)c2cccnc12` (stereo not drawn) gave FBPA Giardia inh inconclusive, Shiga inhibitor 47.9, CHX counter 13.3, Sm TGR block 3.55µM*, Tb PYK inh 30.6% and LmPK inhibitor -1.0%.
